Results taken from PubChem BioAssay (EPA / NIEHS).
Values joined by “and” are separate entries in the source; they are usually repeats but may differ in a detail not shown here. Identical values can stand only once. Records with an inconclusive call do not appear. More than one record can exist for a structure, and the calls need not agree. Active and inactive are the calls of the source. The calls were made as follows, unless noted: active = hit-call score of the fitted dose curve at least 0.9, where 1 is the maximum; inactive = score below 0.9.

Assays:
[1] = target: human Thyroid Receptor alpha (THRa1), THRA (gene 7067) (UniProt P10827); experiment: ATG_THRa1_TRANS: Attagene TRANS-FACTORIAL HepG2 Assay for human Thyroid Receptor alpha (THRa1) (AID 2283014; active = hit-call score of the fitted dose curve at least 0.9, where 1 is the maximum)
Sequence of human Thyroid Receptor alpha (THRa1), THRA (gene 7067) (P10827 whole entry, looked up, the tested form may be a part): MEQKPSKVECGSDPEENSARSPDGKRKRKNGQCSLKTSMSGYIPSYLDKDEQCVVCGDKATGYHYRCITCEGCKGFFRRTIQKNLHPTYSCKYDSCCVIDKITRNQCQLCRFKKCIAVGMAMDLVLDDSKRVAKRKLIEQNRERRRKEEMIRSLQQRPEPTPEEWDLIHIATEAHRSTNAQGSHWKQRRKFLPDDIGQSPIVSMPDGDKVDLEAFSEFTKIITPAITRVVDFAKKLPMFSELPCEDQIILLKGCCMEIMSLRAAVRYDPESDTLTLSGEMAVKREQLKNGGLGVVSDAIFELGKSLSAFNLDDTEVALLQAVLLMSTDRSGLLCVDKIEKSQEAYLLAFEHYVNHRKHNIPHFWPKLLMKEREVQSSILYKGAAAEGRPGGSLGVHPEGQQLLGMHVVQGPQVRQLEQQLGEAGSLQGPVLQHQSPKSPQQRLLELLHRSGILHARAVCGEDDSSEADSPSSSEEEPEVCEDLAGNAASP
Procedure, shortened: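 First, HepG2 cells receive multiple GAL4-UAS reporter units and the chimeric receptor. They are then dosed for 24 h, after which RNA is reverse-transcribed, amplified, labelled, HpaI-cut and sized by capillary electrophoresis; gain relative to DMSO is scored.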

[2] = read-out: E-selectin (Homo sapiens) (UniProt P16581); experiment: BSK_3C_Eselectin: BioMAP Diversity Plus: 3C Assay for Eselectin Biomarker Activity (AID 2283015); conditions: primary human endothelial cells (HUVEC); actives raise or lower the signal
Procedure, shortened: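 Human vascular endothelium from umbilical vein is exposed to test chemicals for 24 h. E-selectin levels are read by ELISA and compared with DMSO controls.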

[3] = read-out: Interleukin-1 alpha (IL1a), IL1A (gene 3552); experiment: BSK_BE3C_IL1a: BioMAP Diversity Plus: BE3C Assay for Interleukin-1 alpha (IL1a) Biomarker Activity (AID 2283016); conditions: primary human bronchial epithelial cells; actives raise or lower the signal
Procedure, shortened: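 Measured in human lung primary bronchial epithelial cells: IL-1a by ELISA at 24 h after dosing, with bidirectional fitting against DMSO.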

[4] = read-out: Monocyte Chemoattractant Protein-1 (MCP1), CCL2 (gene 6347); experiment: BSK_3C_MCP1: BioMAP Diversity Plus: 3C Assay for Monocyte Chemoattractant Protein-1 (MCP1) Biomarker Activity (AID 2283017); conditions: primary human endothelial cells (HUVEC); actives raise or lower the signal
Procedure, shortened: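 Endothelial cells from human umbilical vein are dosed with chemical, cultured 24 h, then assayed for MCP-1 by ELISA; both increases and decreases are modelled against DMSO controls.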

[5] = read-out: Monocyte Chemoattractant Protein-1 (MCP1), CCL2 (gene 6347); experiment: BSK_4H_MCP1: BioMAP Diversity Plus: 4H Assay for Monocyte Chemoattractant Protein-1 (MCP1) Biomarker Activity (AID 2283018); conditions: primary human endothelial cells (HUVEC); actives raise or lower the signal
Procedure, shortened: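 Primary human umbilical vein endothelium is exposed to chemical for 24 h before MCP-1 is assayed by ELISA. Concentration-response fitted bidirectionally relative to DMSO.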

[6] = read-out: Human Leukocyte Antigen - DR isotype (HLADR), HLA-DRA (gene 3122); experiment: BSK_3C_HLADR: BioMAP Diversity Plus: 3C Assay for Human Leukocyte Antigen - DR isotype (HLADR) Biomarker Activity (AID 2283019); conditions: primary human endothelial cells (HUVEC); actives raise or lower the signal
Procedure, shortened: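 Endothelial cells from human umbilical vein are treated with test chemical; after 24 h, HLA-DR levels are measured by ELISA. Data are fitted in both directions using DMSO as the baseline.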

[7] = read-out: Interleukin-8 (IL8), CXCL8 (gene 3576); experiment: BSK_3C_IL8: BioMAP Diversity Plus: 3C Assay for Interleukin-8 (IL8) Biomarker Activity (AID 2283020); conditions: primary human endothelial cells (HUVEC); actives raise or lower the signal
Procedure, shortened: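 Using DMSO-treated wells as the baseline, bidirectional curve fitting was applied to ELISA-measured IL-8 from human umbilical vein endothelial cultures sampled 24 h after compound addition.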

[8] = target: human Retinoid X Receptor beta (RXRb), RXRB (gene 6257) (UniProt P28702); experiment: ATG_RXRb_TRANS: Attagene TRANS-FACTORIAL HepG2 Assay for human Retinoid X Receptor beta (RXRb) (AID 2283013; active = hit-call score of the fitted dose curve at least 0.9, where 1 is the maximum)
Sequence of human Retinoid X Receptor beta (RXRb), RXRB (gene 6257) (P28702 whole entry, looked up, the tested form may be a part): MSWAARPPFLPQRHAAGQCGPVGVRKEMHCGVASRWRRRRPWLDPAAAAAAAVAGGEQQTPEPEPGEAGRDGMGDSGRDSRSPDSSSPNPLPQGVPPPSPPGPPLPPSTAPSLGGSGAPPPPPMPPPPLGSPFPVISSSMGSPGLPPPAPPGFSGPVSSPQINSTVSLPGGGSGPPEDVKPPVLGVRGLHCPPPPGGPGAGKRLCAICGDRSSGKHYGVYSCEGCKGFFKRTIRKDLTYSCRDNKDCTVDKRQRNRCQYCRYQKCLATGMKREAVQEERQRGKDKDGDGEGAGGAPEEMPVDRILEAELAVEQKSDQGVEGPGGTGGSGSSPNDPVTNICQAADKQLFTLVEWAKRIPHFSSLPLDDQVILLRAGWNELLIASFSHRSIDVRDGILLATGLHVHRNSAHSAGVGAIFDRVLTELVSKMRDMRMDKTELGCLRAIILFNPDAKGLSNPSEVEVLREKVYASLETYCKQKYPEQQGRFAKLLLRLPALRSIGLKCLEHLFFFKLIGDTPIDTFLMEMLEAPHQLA
Procedure, shortened: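 After a 24 h incubation with test chemical, transfected HepG2 cells carrying NR-Gal4 fusions and GAL4-UAS reporter transcription units yield RNA whose reporter cDNA is FAM-labelled, HpaI-cut and sized by capillary electrophoresis; increases over DMSO are scored.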

Measured: AC50

Sequence of E-selectin (Homo sapiens) (P16581 whole entry, looked up): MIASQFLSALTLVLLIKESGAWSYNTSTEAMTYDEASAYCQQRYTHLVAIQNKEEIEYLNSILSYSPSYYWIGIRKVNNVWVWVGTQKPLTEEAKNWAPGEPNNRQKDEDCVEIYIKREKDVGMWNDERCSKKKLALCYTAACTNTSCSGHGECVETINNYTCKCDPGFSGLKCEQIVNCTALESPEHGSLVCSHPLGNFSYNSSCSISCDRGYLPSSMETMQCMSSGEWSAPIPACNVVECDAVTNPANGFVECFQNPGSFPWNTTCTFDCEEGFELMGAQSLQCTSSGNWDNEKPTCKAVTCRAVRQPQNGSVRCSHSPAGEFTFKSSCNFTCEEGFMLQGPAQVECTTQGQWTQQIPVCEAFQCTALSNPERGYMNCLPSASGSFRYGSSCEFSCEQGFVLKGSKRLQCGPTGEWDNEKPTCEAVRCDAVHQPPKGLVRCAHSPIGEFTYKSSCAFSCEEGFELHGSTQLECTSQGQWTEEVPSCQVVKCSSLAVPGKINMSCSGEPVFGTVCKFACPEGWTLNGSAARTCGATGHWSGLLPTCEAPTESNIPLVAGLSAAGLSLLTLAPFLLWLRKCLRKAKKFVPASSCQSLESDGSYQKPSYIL

COP(=S)(OC)Oc1ccc(S(=O)(=O)N(C)C)cc1
active: [6] 32.3 µM
not listed: [8]
inactive: all other assays above

ClC1(Cl)C2(Cl)C3(Cl)C4(Cl)C(Cl)(Cl)C5(Cl)C3(Cl)C1(Cl)C5(Cl)C24Cl (stereo not given)
not listed: [1] | [8]
inactive: all other assays above

CCC[CH2][Sn]([Cl])([Cl])[Cl]
inactive: [1]

CCOP(=S)(OCC)Oc1ccc(S(C)=O)cc1 (stereo not given)
inactive: all assays above

C[C@]12CCC(=O)C[C@@H]1CC[C@@H]1[C@@H]2CC[C@]2(C)[C@@H](O)CC[C@@H]12
active: [2] 18 µM | [4] 26.9 µM | [6] 27.8 µM | [7] 21.5 µM
inactive: all other assays above

CC(=[OH+])/C=C(/C)[O-].CC(=[OH+])/C=C(/C)[O-].CC(=[OH+])/C=C(/C)[O-].[Fe]
inactive: [1]

CC(C)OC(=O)Nc1ccccc1
inactive: [1]

O=[N+]([O-])c1ccc(O)c([N+](=O)[O-])c1
active: [6] 28 µM
not listed: [8]
inactive: all other assays above

COC(=O)c1sccc1S(=O)(=O)NC(=O)Nc1nc(C)nc(OC)n1
not listed: [1]
inactive: all other assays above

CCOC(=O)Nc1cccc(OC(=O)Nc2ccccc2)c1
inactive: [1]

C[C@@H](Oc1ccc(Cl)cc1Cl)C(=O)O
inactive: [8] | [1]

C=C(C)C(=O)[O][Sn]([CH2]CCC)([CH2]CCC)[CH2]CCC
active: [2] 0.148 µM | [3] 0.148 µM | [4] 0.46 µM | [5] 0.663 µM | [6] 0.233 µM | [7] 0.148 µM
inactive: [1]

CC(C)c1ccc(CO)cc1
inactive: all assays above

O=C1C2(Cl)C3(Cl)C4(Cl)C(Cl)(Cl)C5(Cl)C3(Cl)C1(Cl)C5(Cl)C24Cl (stereo not given)
active: [1] 4.37 µM and 56.4 µM | [2] 11.7 µM | [3] 9.67 µM | [4] 9.53 µM | [5] 8.77 µM | [6] 8.22 µM | [7] 22.3 µM
inactive: [1]

CC(=O)[O][Hg][c]1ccccc1
inactive: [1]
active: [8] 14.8 µM | [2] 3.04 µM | [3] 2.57 µM | [4] 0.964 µM | [5] 1.03 µM | [6] 0.317 µM | [7] 6 µM

C=CC#N
inactive: [1]

CC(C)CCCCCCOC(=O)c1ccccc1C(=O)OCCCCCCC(C)C
not listed: [1] | [8]
inactive: all other assays above

Nc1cccc2ccccc12
not listed: [8]
inactive: all other assays above

CCCCP(CCCC)CCCC
inactive: [1]

CCCCCCCCC(=O)NCc1ccc(O)c(OC)c1
active: [5] 3.97 µM | [6] 20 µM
inactive: [2] | [3] | [4] | [7]

ClC1=C(Cl)[C@]2(Cl)[C@H]3[C@H]([C@H]4C=C[C@H]3C4)[C@@]1(Cl)C2(Cl)Cl
active: [4] 3.97 µM | [5] 0.748 µM | [6] 8.54 µM
not listed: [8]
inactive: all other assays above

CN(C)P(=O)(N(C)C)N(C)C
inactive: [1]

CCOP(=S)(OCC)SCCS(=O)(=O)CC
not listed: [8]
inactive: all other assays above

Clc1ccc(C2(Cn3cncn3)CC(Br)CO2)c(Cl)c1 (stereo not given)
inactive: [1]

O=C(O)CCC(F)(C(F)(F)F)C(F)(F)F
not listed: [1] | [8]
inactive: all other assays above

O=C(OC1CCCCC1)c1ccccc1C(=O)OC1CCCCC1
inactive: [1]
active: [8] 7.44 µM | [2] 11.3 µM | [3] 11.6 µM | [4] 11.7 µM | [5] 8.94 µM | [6] 8.72 µM | [7] 8.46 µM

C(=NC1CCCCC1)=NC1CCCCC1
inactive: [1]
active: [2] 20 µM | [3] 20 µM | [5] 3.82 µM | [6] 10.2 µM | [7] 20 µM

CC(C)(OO)c1ccccc1
not listed: [1]
inactive: all other assays above

CC(C#N)CCC#N (stereo not given)
inactive: [1]
